High-throughput results as filed in PubChem.
IEC-6 tox: counter-screen for KLF5 inhibitors: cytotoxicity in IEC-6 cells | 290,000 tested, 0.78% active | IEC-6 cytotoxicity, luminescence viability | inhibition, % at 5 µM
Ba/F3 V617F tox: loss of viability in JAK2V617F-driven Ba/F3 cells; Ba/F3 EpoR-JAK2V617F viability, ATP luminescence; inhibition, % at 5.6 µM; 220,000 tested, 1.1% active; AID 1446;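 active means inhibition above the campaign mean plus 3 SD over all tested compounds, cut at about 24% in these data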;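 further: cytokine-independent growth of Ba/F3 cells driven by EpoR plus mutant JAK2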
BaF3 tox: counter-screen for JAK2V617F inhibitors: parental Ba/F3 viability inhibitors. CellTiter-Glo ATP luminescence. inhibition, % at 5.6 µM. 220,000 tested, 1.1% active. AID 1486;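 active means inhibition above a per-campaign cutoff, the mean inhibition of all tested compounds plus 3 SD, cut at about 27% in these data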
APP transl inh: APP translation inhibition; 190,000 tested, 0.82% active; SH-SY5Y APP 5'UTR-luciferase reporter, luminescence; inhibition, % at 2 µM; AID 1285;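 active means inhibition above a set limit, derived from the sample mean plus 3 SD, cut at about 45% in these data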
KLF5 inhibitor: kruppel-like factor 5 inhibition | inhibition, % at 5 µM | DLD-1 KLF5 promoter-luciferase reporter, luminescence | 290,000 tested, 0.23% active | AID 1700;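 active means inhibition above a per-plate limit of that plate's mean compound inhibition plus 3 SD, cut at about 60% in these data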;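 further: higher means less KLF5 promoter-driven luciferase light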
IEC-6 cytotox cf: confirmation of cytotoxic compounds in rat IEC-6 intestinal epithelial cells; shares compounds with IEC-6 tox; IEC-6 rat intestinal epithelial viability, luminescence; inhibition, % at 5 µM; 1,900 tested, 63% active; AID 1907
Hits are given with their value; n = inactive; x = not tested or not shown. The list is not random: actives were taken first. Their share in the collection is about 1.8%. Unless noted, no stated cut-off is given here; in the data, active means inhibition above about 22%; inactive means the rest.

SMILES | IEC-6 tox | Ba/F3 V617F tox | BaF3 tox | APP transl inh | KLF5 inhibitor | IEC-6 cytotox cf
N=C1SCC(=O)N1c1ccc(Cl)cc1 | n | x | x | x | n | x
COc1cc(/C=N/Nc2snc(SC)c2C#N)ccc1O | 45 | 73 | 62 | 83 | n | 45
COC(=O)c1cccc(/C=N/NC(N)=S)c1O | 49 | n | n | x | n | n
COc1ccc(/C=N/Nc2nnc(C)n2N)cc1OC | 102 | n | n | n | n | n
Cc1ccc(-c2nc(C(Cl)Cl)c3ccccc3n2)cc1 | 87 | n | n | x | n | 99
COc1cc(/C=C2\SC(N)=NC2=O)ccc1O | n | x | x | x | n | x
C/C(=N\NC(=O)c1nnn(-c2nonc2N)c1CN1CCc2ccccc21)c1ccccc1O | 54 | x | x | x | n | 56
O=C1C(Cl)=C(NCc2cccnc2)C(=O)c2ccccc21 | 99 | x | x | x | n | 57
Cc1ccc(N=Cc2c(C)[nH]n(-c3nc4ccccc4[nH]3)c2=O)cc1 | 35 | 26 | 39 | n | n | 53
COc1ccc(-n2cc(C(=O)c3cc4ccccc4oc3=O)c(C(C)=O)n2)cc1 | n | n | n | n | n | x
COc1cc2c(cc1OC)CN(C(=O)/C=C/c1ccccc1[N+](=O)[O-])CC2 | 24 | x | x | x | n | n
CCn1c(C)nc2cc(C(=O)NNC(=O)CCC3CCCCC3)ccc21 | n | n | n | n | n | x
CC(C)Oc1ccc(/C(O)=C2/C(=O)C(=O)N(CCN3CCNCC3)C2c2ccc(C(C)C)cc2)cc1 (stereo not drawn) | n | x | x | x | n | x
Cc1nc2ccccn2c1-c1csc(NCc2ccco2)n1 | n | n | n | n | n | x
COc1cc(/C=C/C(=O)c2ccc3c(c2)OCCO3)cc(Br)c1OCC(=O)N(C)C | 24 | x | x | x | n | n
Cc1cccc(C)c1OCC(=O)N(Cc1ccc(Cl)cc1)C1CCS(=O)(=O)C1 (stereo not drawn) | n | x | x | x | n | x
Cc1ccc2c(c1)sc(-c1ccc(N(C)C)cc1)[n+]2C | 44 | x | x | x | n | 30
Cc1ccccc1NC(=O)Cn1nnc(C(=O)NCc2ccco2)c1N | n | n | n | n | n | x
Cc1nc2c(sc3nc4c(cc32)COC(C)(C)C4)c(=O)n1CC(=O)NCc1ccco1 | 63 | 76 | 79 | n | n | 38
CC(C)OCCCNC1=C(Cl)C(=O)c2ccccc2C1=O | 51 | n | n | x | n | n
Cc1sc2nc(-c3ccccn3)[nH]c(=O)c2c1-c1ccccc1 | 28 | n | n | n | n | 33
CC(C)S(=O)(=O)c1nsc2nc(=O)c(/C=C3\C=Nc4ccccc43)c(N)n12 | n | n | n | n | n | x
Cc1ccc(NC(=O)Cc2noc3ccccc23)nc1 | 23 | n | n | n | n | n
O=[N+]([O-])c1ccc(S(=O)(=O)c2ccccc2)nc1 | 101 | x | x | x | n | 85
Cc1ccccc1NC(=O)COC(=O)c1c[nH]c(=O)[nH]c1=O | n | n | n | n | n | x
SMILES | IEC-6 tox | Ba/F3 V617F tox | BaF3 tox | APP transl inh | KLF5 inhibitor | IEC-6 cytotox cf
COc1ccc(C(=O)/C=C2\Sc3ccccc3N2C)cc1 | n | n | n | n | n | x
COc1cc2cc(-c3ccc(O)cc3O)nc(C)c2cc1OC | 22 | x | x | x | n | n
Cc1ccn2c(C(=O)CSc3ccccc3)c(C)nc2c1 | 23 | n | n | n | n | n
CC1CC(C)(C)Nc2ccc(N=O)cc21 (stereo not drawn) | 24 | 97 | 93 | 65 | n | n
CCOc1ccc(C2=Nn3c(nnc3-c3ccc(OC)cc3)SC2)cc1 | 34 | 73 | 57 | 95 | n | 52
Cc1ccc(CSCC(=O)Nc2ccccc2C(=O)O)cc1 | 29 | x | x | x | n | 25
Cc1cccc2cc(CN(CC3CCCO3)C(=O)c3ccco3)c(=O)[nH]c12 (stereo not drawn) | n | n | n | n | n | x
CC(NC(=S)NCCc1ccccc1)C(c1cccs1)N1CCN(C)CC1 (stereo not drawn) | n | n | n | n | n | x
CCOC(=O)C1(Cc2cccc(Cl)c2)CCCN(C(=O)C(C)(C)C)C1 (stereo not drawn) | n | x | x | x | n | x
CCN(CC)CCCNC1=C(Cl)C(=O)c2ccccc2C1=O | 88 | n | n | n | n | 77
CCN(Cc1ccccc1)C(=O)CS(=O)(=O)c1ccccc1 | n | n | n | n | n | x
O=C(c1ccc(Cl)cc1)C(CN1CCCCC1)c1ccccc1 (stereo not drawn) | 22 | x | x | x | n | n
CCC(CC)c1nnc(NC(=O)c2ccc3ccccc3n2)s1 | 35 | n | n | n | n | n
CC(=O)NC1=C(Nc2ccc(N(C)C)cc2)C(=O)c2ccccc2C1=O | 67 | x | x | x | n | 41
COc1cc2c(cc1OC)C(C)N(C(=O)c1cc(Cl)nc(Cl)c1)CC2 (stereo not drawn) | 39 | x | x | x | n | n
Cc1ccc(N=Nc2ccc(O)c3ncccc23)cc1C | n | n | n | n | n | x
Cc1cc(C(=O)NC2CCCc3c2cnn3-c2ccc(C)c(C)c2)n(C)n1 (stereo not drawn) | 38 | x | x | x | n | 27
Cc1ccc(NC(=O)C2CCN(S(=O)(=O)c3ccc4c(c3)CCCC(=O)N4)CC2)cc1N(C)C | n | x | x | x | n | x
COc1ccc2ccccc2c1/C=N/Nc1ccc(Cl)c(C(=O)O)c1 | n | x | x | x | n | x
O=C(O)C1CCN(S(=O)(=O)c2ccc(N3CCC(O)CC3)c([N+](=O)[O-])c2)CC1 | n | x | x | x | n | x
CCCc1cc(=O)[nH]c(SCC(=O)c2cc(C)n(CC(F)(F)F)c2C)n1 | n | n | n | n | n | x
Cc1cc(OC(=O)c2ccccc2F)c([N+](=O)[O-])c(=O)[nH]1 | n | x | x | x | n | x
O=c1c(Br)c(Br)cnn1-c1ccccc1 | 102 | 101 | 50 | 96 | n | 46
COc1ccc(OCc2cc(C(=O)NC3CCOC(C)(C)C3)no2)c2ccccc12 (stereo not drawn) | 42 | x | x | x | n | n
O=C(O)CN1CCCCCC1=O | n | n | n | n | n | x
SMILES | IEC-6 tox | Ba/F3 V617F tox | BaF3 tox | APP transl inh | KLF5 inhibitor | IEC-6 cytotox cf
O=S(=O)(Nc1cccc2ncccc12)c1cccs1 | 100 | n | n | n | n | 102
Cc1cccc(NC(=O)c2cc(-c3cccnc3)nc3c(C)cccc23)n1 | n | x | x | x | n | x
CC(=O)Nc1ccc(C(=O)NCC(=O)OCc2c(F)cccc2Cl)cc1 | n | n | n | n | n | x
CC1=Nc2ccccc2/C1=C/c1sc(=N)n(-c2nccs2)c1O | 27 | n | n | n | n | 41
Cc1ccc(OCC(=O)N/N=C/C=C/c2ccco2)cc1 | n | n | n | n | n | x
CCCN(CCC)c1nc(-c2ccccn2)nc2ccccc12 | 93 | x | x | x | n | 33
Cc1ccc2oc(C(=O)NCc3ncc(C)[nH]3)c(C)c2c1 | 34 | x | x | x | n | n
COc1cc(OC)cc(C(=O)Nc2ccc(N3CCN(C(=O)c4cccs4)CC3)cc2)c1 | 36 | x | x | x | n | 31
CCCCN(CC)CCCNC(=O)c1cc2c(=O)n(CC)c3ccccc3c2s1 | n | x | x | x | n | x
Cc1c(O)ccc(C(=O)CN2CCN(Cc3ccc4c(c3)OCO4)CC2)c1O | 60 | n | n | n | n | n
O=C1/C(=C/c2cccc([N+](=O)[O-])c2)CCc2ccccc21 | n | n | n | n | n | x
